This note sets out measurements from ChEMBL document CHEMBL1961873, “Compounds: GSK PKIS; Assays: Nanosyn kinase panel” (2012).

For assay [1], the target named is Serine/threonine-protein kinase pim-2 (Homo sapiens) (UniProt Q9P1W9). The conditions noted are these: at 1 µM.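 Note: each value is a mean of the inhibition measurements against the kinase.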
For assay [2], the target named is Serine/threonine-protein kinase pim-3 (Homo sapiens) (UniProt Q86V86). The note with it: at 0.1 µM.
For assay [3] the target is unchanged. The conditions noted are these: at 1 µM.
Assay [4] has as its target T1, MAP kinase-activated protein kinase 5 (Homo sapiens) (UniProt Q8IW41).
T1 sequence (whole entry): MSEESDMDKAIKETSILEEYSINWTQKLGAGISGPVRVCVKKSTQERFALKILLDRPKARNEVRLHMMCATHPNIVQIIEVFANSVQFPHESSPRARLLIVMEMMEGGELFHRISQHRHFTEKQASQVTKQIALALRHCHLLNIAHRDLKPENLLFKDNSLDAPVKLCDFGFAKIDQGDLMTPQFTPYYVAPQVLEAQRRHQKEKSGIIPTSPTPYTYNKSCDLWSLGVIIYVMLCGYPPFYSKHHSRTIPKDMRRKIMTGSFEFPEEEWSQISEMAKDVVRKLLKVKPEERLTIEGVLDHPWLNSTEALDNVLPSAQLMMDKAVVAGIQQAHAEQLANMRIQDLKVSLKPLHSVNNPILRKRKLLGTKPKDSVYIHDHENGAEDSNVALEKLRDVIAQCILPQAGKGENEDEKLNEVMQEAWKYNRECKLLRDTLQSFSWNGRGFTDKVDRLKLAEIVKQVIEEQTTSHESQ
The conditions noted are these: at 0.1 µM.

Assay [5] has as its target T1, MAP kinase-activated protein kinase 5 (Homo sapiens). The note with it: at 1 µM.
The target in assay [6] is Serine/threonine-protein kinase SIK1 (Homo sapiens) (UniProt P57059). The conditions noted are these: at 0.1 µM.
The target is the same in assay [7]. The note with it: at 1 µM.
Assay [8] has as its target Serine/threonine-protein kinase SIK2 (Homo sapiens) (UniProt Q9H0K1). The conditions noted are these: at 0.1 µM.
Assay [9] shares this target. The conditions noted are these: at 1 µM.
Assay [10] addresses T2, Serine/threonine-protein kinase TBK1 (Homo sapiens) (UniProt Q9UHD2).
T2 sequence (whole entry): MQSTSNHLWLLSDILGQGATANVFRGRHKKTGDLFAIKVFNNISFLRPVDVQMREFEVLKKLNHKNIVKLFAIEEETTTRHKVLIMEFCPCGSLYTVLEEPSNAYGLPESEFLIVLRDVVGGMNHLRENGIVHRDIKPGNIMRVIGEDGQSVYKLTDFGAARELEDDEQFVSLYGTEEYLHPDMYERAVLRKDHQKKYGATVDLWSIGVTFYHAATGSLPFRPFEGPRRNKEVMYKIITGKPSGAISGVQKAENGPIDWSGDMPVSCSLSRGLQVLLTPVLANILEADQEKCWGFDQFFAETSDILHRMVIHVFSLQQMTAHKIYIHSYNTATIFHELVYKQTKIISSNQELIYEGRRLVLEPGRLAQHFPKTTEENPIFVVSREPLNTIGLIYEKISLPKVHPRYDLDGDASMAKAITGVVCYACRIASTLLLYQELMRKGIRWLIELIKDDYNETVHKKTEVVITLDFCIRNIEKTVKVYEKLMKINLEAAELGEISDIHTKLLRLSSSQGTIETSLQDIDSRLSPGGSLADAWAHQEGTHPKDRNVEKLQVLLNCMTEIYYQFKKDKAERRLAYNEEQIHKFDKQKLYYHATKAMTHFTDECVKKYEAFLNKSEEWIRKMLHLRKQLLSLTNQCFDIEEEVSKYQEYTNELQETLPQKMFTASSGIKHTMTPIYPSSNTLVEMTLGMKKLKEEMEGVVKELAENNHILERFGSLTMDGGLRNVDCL
The note with it: at 0.1 µM.

For assay [11], the target named is T2, Serine/threonine-protein kinase TBK1 (Homo sapiens). The note with it: at 1 µM.
Assay [12] deals with T3, Testis-specific serine/threonine-protein kinase 1 (Homo sapiens) (UniProt Q9BXA7).
T3 sequence (whole entry): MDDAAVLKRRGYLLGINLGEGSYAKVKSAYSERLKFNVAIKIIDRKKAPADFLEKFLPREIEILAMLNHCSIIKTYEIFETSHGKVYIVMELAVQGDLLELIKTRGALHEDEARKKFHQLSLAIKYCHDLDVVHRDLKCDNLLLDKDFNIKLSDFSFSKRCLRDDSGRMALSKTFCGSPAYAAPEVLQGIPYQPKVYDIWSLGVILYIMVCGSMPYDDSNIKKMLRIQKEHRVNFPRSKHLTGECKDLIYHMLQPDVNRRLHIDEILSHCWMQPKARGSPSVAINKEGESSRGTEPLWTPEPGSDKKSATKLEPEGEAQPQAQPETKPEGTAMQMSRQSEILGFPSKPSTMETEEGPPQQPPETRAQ
The conditions noted are these: at 0.1 µM.

Assay [13] deals with T3, Testis-specific serine/threonine-protein kinase 1 (Homo sapiens). The note with it: at 1 µM.
The target of assay [14] is T4, Testis-specific serine/threonine-protein kinase 2 (Homo sapiens) (UniProt Q96PF2).
T4 sequence (whole entry): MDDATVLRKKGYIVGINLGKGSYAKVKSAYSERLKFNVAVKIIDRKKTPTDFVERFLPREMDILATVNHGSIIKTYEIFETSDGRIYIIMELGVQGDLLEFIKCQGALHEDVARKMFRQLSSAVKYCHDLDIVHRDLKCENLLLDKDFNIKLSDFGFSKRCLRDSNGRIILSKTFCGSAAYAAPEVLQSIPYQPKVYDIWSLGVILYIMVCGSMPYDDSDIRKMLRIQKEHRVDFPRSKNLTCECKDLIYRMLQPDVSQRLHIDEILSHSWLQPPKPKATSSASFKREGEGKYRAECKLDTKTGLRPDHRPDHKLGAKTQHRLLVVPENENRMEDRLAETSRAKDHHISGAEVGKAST
The note with it: at 0.1 µM.

Assay [15] has as its target T4, Testis-specific serine/threonine-protein kinase 2 (Homo sapiens). The note with it: at 1 µM.
Assay [16] deals with Casein kinase I isoform alpha (Homo sapiens) (UniProt P48729). The conditions noted are these: at 0.1 µM.
For assay [17] the target is unchanged. The conditions noted are these: at 1 µM.
Assay [18] concerns the target Casein kinase I isoform gamma-1 (Homo sapiens) (UniProt Q9HCP0). The conditions noted are these: at 0.1 µM.
Assay [19] has the same target. The note with it: at 1 µM.
Assay [20] addresses Casein kinase I isoform gamma-2 (Homo sapiens) (UniProt P78368). The note with it: at 0.1 µM.

One may read the inhibition as the change of the read-out against control, counted positive when it falls.

Each structure is given as a SMILES string.

Casein kinase I isoform alpha (Homo sapiens), sequence (P48729 2-337 limits assumed): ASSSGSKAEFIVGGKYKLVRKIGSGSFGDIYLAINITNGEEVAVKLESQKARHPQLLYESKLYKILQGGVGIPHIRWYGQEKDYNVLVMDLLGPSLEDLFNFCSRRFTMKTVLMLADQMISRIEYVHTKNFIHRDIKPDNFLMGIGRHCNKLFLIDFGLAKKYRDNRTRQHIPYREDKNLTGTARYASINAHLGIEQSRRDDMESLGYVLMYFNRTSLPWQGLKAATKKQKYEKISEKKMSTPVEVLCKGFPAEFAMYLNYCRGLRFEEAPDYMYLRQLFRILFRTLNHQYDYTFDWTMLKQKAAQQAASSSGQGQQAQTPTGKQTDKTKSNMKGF
Casein kinase I isoform gamma-2 (Homo sapiens), sequence (P78368 whole entry, looked up, canonical isoform): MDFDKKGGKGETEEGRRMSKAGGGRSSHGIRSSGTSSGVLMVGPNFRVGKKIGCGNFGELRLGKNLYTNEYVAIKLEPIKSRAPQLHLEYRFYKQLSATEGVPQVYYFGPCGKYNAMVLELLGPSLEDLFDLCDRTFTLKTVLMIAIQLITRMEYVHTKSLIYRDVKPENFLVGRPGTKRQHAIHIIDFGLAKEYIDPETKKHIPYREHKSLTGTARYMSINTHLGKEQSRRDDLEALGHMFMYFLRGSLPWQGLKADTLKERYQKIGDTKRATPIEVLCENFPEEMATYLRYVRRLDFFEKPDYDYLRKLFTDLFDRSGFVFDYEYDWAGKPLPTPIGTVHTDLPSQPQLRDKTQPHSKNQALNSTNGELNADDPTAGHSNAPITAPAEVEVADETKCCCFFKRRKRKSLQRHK
Serine/threonine-protein kinase pim-2 (Homo sapiens), sequence (Q9P1W9 whole entry, looked up): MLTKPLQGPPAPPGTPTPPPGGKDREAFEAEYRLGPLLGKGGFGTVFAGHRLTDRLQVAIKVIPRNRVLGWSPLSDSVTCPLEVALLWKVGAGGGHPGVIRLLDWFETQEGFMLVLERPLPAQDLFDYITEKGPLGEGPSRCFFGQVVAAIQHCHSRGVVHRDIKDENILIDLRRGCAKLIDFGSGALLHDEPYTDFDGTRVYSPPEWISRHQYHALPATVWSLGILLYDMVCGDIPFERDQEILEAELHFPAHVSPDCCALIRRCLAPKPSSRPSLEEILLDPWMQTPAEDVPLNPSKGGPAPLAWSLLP
Serine/threonine-protein kinase SIK1 (Homo sapiens), sequence (P57059 whole entry): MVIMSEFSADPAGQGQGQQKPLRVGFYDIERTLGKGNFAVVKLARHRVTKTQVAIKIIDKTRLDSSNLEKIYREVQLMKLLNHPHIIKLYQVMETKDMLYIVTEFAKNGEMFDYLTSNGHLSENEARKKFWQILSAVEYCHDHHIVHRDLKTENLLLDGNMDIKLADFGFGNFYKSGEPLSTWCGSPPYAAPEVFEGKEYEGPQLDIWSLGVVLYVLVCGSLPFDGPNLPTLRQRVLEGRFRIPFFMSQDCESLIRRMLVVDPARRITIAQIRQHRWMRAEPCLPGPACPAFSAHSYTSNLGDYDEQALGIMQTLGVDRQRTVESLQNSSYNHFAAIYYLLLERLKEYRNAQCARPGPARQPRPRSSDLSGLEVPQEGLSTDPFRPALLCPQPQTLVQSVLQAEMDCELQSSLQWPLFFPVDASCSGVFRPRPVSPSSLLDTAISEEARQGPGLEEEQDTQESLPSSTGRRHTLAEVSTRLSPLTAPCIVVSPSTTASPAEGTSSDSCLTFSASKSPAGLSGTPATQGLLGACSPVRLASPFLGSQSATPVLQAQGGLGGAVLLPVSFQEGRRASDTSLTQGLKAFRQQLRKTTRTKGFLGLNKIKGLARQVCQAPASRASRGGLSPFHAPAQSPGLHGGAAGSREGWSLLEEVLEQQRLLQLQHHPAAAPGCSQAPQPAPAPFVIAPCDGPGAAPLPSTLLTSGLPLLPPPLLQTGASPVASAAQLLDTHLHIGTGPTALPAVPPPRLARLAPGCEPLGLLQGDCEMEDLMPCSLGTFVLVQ
Casein kinase I isoform gamma-1 (Homo sapiens), sequence (Q9HCP0 whole entry, looked up, canonical isoform): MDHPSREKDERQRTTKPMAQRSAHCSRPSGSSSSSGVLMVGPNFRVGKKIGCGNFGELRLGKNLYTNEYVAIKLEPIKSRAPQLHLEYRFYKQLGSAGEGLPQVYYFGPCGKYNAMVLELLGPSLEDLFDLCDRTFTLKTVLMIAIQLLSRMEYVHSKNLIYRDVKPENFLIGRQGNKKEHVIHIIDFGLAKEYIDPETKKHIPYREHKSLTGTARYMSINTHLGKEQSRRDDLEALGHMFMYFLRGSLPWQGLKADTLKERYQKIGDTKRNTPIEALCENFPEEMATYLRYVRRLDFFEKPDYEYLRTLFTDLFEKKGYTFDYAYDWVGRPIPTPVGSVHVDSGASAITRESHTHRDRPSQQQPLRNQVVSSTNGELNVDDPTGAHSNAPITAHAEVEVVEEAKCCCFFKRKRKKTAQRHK
Serine/threonine-protein kinase SIK2 (Homo sapiens), sequence (Q9H0K1 whole entry, looked up): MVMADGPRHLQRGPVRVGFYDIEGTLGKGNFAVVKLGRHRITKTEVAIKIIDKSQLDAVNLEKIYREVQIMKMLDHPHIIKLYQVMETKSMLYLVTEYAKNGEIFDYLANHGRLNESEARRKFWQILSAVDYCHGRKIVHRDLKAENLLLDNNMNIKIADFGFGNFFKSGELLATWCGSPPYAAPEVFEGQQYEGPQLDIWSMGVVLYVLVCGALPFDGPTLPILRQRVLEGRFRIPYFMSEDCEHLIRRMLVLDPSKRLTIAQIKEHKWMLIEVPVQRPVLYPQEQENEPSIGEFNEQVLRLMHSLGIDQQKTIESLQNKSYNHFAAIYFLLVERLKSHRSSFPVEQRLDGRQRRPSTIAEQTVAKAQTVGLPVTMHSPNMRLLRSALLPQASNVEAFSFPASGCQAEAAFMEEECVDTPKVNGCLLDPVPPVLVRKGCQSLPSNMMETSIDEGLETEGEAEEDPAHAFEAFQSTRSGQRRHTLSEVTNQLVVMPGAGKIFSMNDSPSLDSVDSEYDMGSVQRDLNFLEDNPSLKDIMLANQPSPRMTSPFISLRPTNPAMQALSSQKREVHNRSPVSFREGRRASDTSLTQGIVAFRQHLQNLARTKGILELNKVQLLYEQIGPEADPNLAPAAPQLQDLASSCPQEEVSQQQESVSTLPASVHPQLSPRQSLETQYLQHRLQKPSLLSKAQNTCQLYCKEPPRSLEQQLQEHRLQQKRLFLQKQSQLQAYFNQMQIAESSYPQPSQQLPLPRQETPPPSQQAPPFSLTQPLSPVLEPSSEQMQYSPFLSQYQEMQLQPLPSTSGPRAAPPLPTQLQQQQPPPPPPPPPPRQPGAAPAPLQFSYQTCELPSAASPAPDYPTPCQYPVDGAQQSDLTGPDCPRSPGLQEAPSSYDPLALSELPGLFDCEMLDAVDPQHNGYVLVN

For `Cc1ccc(-c2cc3c(NC(=O)C4CC4)ncnc3o2)cc1`, the inhibition in assay [1] is 1.12%; in assay [2], -0.12%; in assay [3], 4.13%; in assay [4], 0.83%; in assay [5] it was 0.27%; in [6], 6.5%. Moreover, the inhibition in assay [7] was 7.93%; in assay [8], -1.22%; in assay [9], 3.33%; in [10], 3.64%; in assay [11], 10.1%; in assay [12], 3.8%. In addition, the inhibition in assay [13] is 4.18%; in assay [14] it was 1.75%; in assay [15], 0.28%; in assay [16] it was 4.85%; in [17], 5.25%; in assay [18], 3.74%. Besides, the inhibition in assay [19] came to 4.78%; in assay [20], 2.32%.

Take `Fc1cccc(COc2ccc(Nc3ncncc3C#Cc3ccccc3)cc2Cl)c1`: the inhibition is 1.48% in [1]; -0.8% in assay [2]; 3.6% in [3]; 2.08% in assay [4]; 4.3% in assay [5]; 3.74% in [6]. Also, the inhibition in [7] came to 5.31%; in assay [8], 9.03%; in assay [9], 6.72%; in assay [10], 5.15%; in assay [11], 6.39%; in assay [12], 3.55%. The inhibition in assay [13] was 6.94%; in assay [14], 2.49%; in [15], 4.25%; in assay [16], 5.09%; in [17] it was 7.86%; in [18], 4.27%. The inhibition in [19] stood at 4.53%; in [20] it was 3.09%.

With `CNC(=O)c1sc(-n2cnc3cc(OC)c(OC)cc32)cc1OCc1ccccc1C(F)(F)F`, the inhibition in [1] was 0.56%; in assay [2], -0.77%; in assay [3] it was -0.33%; in [4], 1.17%; in assay [5] it was 1.03%; in assay [6], 5.73%. Moreover, the inhibition in [7] is 11.3%; in assay [8] it was 7.24%; in [9], 8.75%; in assay [10], 1.68%; in assay [11] it was 4.39%; in assay [12], 1.24%. Moreover, the inhibition in assay [13] came out at 1.63%; in assay [14], 1.51%; in assay [15] it was 1.01%; in assay [16] it was 0.44%; in assay [17], 2.65%; in assay [18], 3.33%. Besides, the inhibition came out at 3.86% in assay [19] and 3.4% in assay [20].

Take `Cc1cc(O)cc(C)c1/C=C/c1cncc(C(=O)OC(C)(C)C)c1`: the inhibition in [1] was 1.55%; in assay [2], -1.42%; in [3], 2.22%; in assay [4], 0.68%; in assay [5], 1.6%; in [6], 18.8%. The inhibition was 71.9% in assay [7]; 10.5% in assay [8]; 12.3% in [9]; 2.04% in [10]; 2.33% in [11]; 2.62% in assay [12]. Besides, the inhibition was determined as 1.67% in assay [13]; 1.48% in [14]; 1.69% in assay [15]; 1.27% in [16]; 3.48% in [17]; 2.21% in assay [18]. Further, the inhibition in assay [19] is 2.97%; in [20], 1.74%.

With `CN1CCC(n2cnc(-c3ccc(F)cc3)c2-c2ccnc(NCCO)n2)CC1`, the inhibition came out at 2.65% in assay [1]; 1.55% in assay [2]; 5.22% in [3]; 1.7% in [4]; 4.06% in assay [5]; 2.04% in [6]. Further, the inhibition in assay [7] is 6.87%; in [8], 4.44%; in [9], 16.6%; in assay [10], -0.04%; in assay [11], 7.57%; in assay [12], 4.44%. Further, the inhibition in [13] came to 6.56%; in assay [14] it was 3.07%; in assay [15], 4.33%; in assay [16] it was 37%; in assay [17], 73.4%; in [18], 4.15%. Further, the inhibition in [19] stood at 8.74%; in assay [20], 2.94%.

In the case of `CNC(=O)c1cncc(/C=C/c2ccccc2C)c1`, the inhibition in assay [1] is 1.06%; in [2], -0.06%; in assay [3], 5.04%; in assay [4] it was 1.79%; in assay [5] it was 3.16%; in assay [6], 10%. Further, the inhibition in assay [7] stood at 39.5%; in assay [8], 9%; in assay [9], 18.5%; in assay [10], 2.9%; in [11], 6.39%; in [12] it was 4.49%. Also, the inhibition in assay [13] was 5.13%; in assay [14], 3.39%; in [15], 2.6%; in [16], 1.22%; in assay [17] it was 5.05%; in [18], 2.73%. Moreover, the inhibition was 3.62% in [19] and 2.46% in assay [20].
